Measurements: the supplement of paper PMC12636033
± gives the standard deviation of the averaged measurements. Over roughly 33,000 sequences, “E-score (rank enrichment, -0.5 to 0.5)” has its median near -0.0043; the highest 2% begin near 0.24. The full list was thinned out, with the highest values kept by preference.

Test system: 2Sp-muMax20 (muMax20 with two 2,6-bis(methyl)pyridine Cys staples)
Assay: PBM 8-mer E-score (E-score (rank enrichment, -0.5 to 0.5)); higher = stronger preferential binding
Protocol: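 Protein binding microarray (universal PBM chip covering all 10-mers in fixed probe flanks) with chemically synthesized human Max(13-93) bHLH-LZ analogs (not full-length Max) bearing noncanonical residues (hArg, Tha, Aib, Nle at 65) and aromatic Cys staples. Read-out per 8-mer (and its reverse complement): E-score (rank-based enrichment, -0.5 to 0.5) and Z-score of median probe intensity.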

Sequence | PBM 8-mer E-score
GGGCGTCA | 0.12 ± 0.063
CAAGGCTG | -0.037 ± 0.11
TAGCGCTA | -0.00743 ± 0.0017
AATGAATG | 0.24 ± 0.098
AATGTGGT | 0.0284 ± 0.063
GCCTTAGC | -0.154 ± 0.029
CGCAAGAC | -0.023 ± 0.0044
AACCCACG | 0.17 ± 0.037
ATACTACC | 0.147 ± 0.029
GATGGCTA | 0.03 ± 0.092
ATTTACGA | 0.0937 ± 0.12
CAGCGATC | -0.158 ± 0.022
CAGTGCGG | -0.189 ± 0.025
ATTCATTG | 0.161 ± 0.087
AATGCGTA | 0.186 ± 0.021
TCAATGGA | -0.0717 ± 0.0065
CAACGCCG | -0.168 ± 0.12
GACGGGCA | -0.0942 ± 0.011
TAACATTA | 0.114 ± 0.082
CACGCGAA | 0.0343 ± 0.011
GTGTACAA | 0.198 ± 0.029
ATCATTAA | 0.0844 ± 0.0038
ATATGTAA | 0.0958 ± 0.035
ACGTGCTG | 0.12 ± 0.063
TAGTCAAA | 0.27 ± 0.033

Sequence | PBM 8-mer E-score
GATACGGC | -0.079 ± 0.018
ATATATAC | 0.252 ± 0.015
ACCGCGTC | -0.0765 ± 0.041
GAAATAAC | -0.1 ± 0.05
CTCCCCAG | 0.191 ± 0.064
CTGCATAC | 0.0466 ± 0.068
AAATGTGG | 0.138 ± 0.015
AGAATGCA | 0.0925 ± 0.055
CTCGCTTC | -0.0128 ± 0.0032
GTAGCTTA | 0.179 ± 0.047
ATAAATAG | 0.191 ± 0.021
CGCCCACC | 0.274 ± 0.055
AATGTACG | 0.0758 ± 0.021
AAATTGAT | 0.113 ± 0.046
AACAGGAA | -0.0894 ± 0.071
GACCCACC | 0.106 ± 0.043
CAAATGAC | -0.036 ± 0.036
CAAATGCA | 0.064 ± 0.011
AAGCGCTT | 0.29 ± 0.074
ACATACAT | 0.252 ± 0.054
CATGTTAA | 0.191 ± 0.048
TCCCTTCA | 0.107 ± 0.057
CCCCAGTC | 0.0489 ± 0.031
ATAATATC | 0.24 ± 0.082
CCATCGAA | -0.00649 ± 0.052

Sequence | PBM 8-mer E-score
ACAAGCAC | -0.115 ± 0.13
ACACTATA | 0.0551 ± 0.059
AGCTACGC | 0.0669 ± 0.0082
CTTAACAA | 0.05 ± 0.067
CGTGGGGA | 0.1018 ± 0.00016
AAGGCCGC | -0.0467 ± 0.032
CGACGTGC | 0.00092 ± 0.063
CTTTCAAA | 0.236 ± 0.026
ATATGTTA | 0.229 ± 0.027
ATAAAGCA | 0.241 ± 0.014
GATTGGGC | -0.0399 ± 0.037
ACGCGCGT | 0.397 ± 0.0075
AACTATTA | 0.169 ± 0.027
GCCCACAC | 0.076 ± 0.018
AGAAACCG | -0.0327 ± 0.035
AGATTGGG | 0.236 ± 0.005
AAGGCGTG | -0.0484 ± 0.012
CGACGTGA | 0.063 ± 0.051
CTCATGAG | 0.319 ± 0.028
AACATGCT | 0.126 ± 0.0074
AATACAAT | 0.0568 ± 0.04
ACGTGGCC | -0.048 ± 0.005
ATATTGCG | 0.117 ± 0.029
GTAACAAC | 0.00768 ± 0.059
ACCCCTAA | 0.163 ± 0.11

Sequence | PBM 8-mer E-score
CCCAGCCG | -0.207 ± 0.031
TCACCCCA | 0.276 ± 0.021
GTATTAAA | 0.134 ± 0.014
TATCGACA | -0.0261 ± 0.032
ATTTGGGC | 0.119 ± 0.05
CTCATGCC | 0.0321 ± 0.035
ACATACGC | 0.0353 ± 0.028
ACTTGATG | 0.0152 ± 0.0016
CCTATCCA | -0.0745 ± 0.015
AGAATTTC | -0.0921 ± 0.041
AAGGCCGT | 0.284 ± 0.012
CCGAGCCG | -0.298 ± 0.03
ATCGAGAC | -0.161 ± 0.025
CATGATAG | 0.0923 ± 0.043
AATCACAT | 0.27 ± 0.019
ACGTGCAC | 0.273 ± 0.051
ACGCCCCA | 0.284 ± 0.013
GCCTTCTA | 0.0133 ± 0.025
AGCGCCAC | -0.0643 ± 0.017
GTGGGGGA | 0.0699 ± 0.011
CGCCCCAC | 0.303 ± 0.0035
ATAGTTGA | 0.121 ± 0.077
CACATTAG | 0.00777 ± 0.035
GTACATAA | 0.171 ± 0.011
CGGGGACA | -0.0692 ± 0.1

Sequence | PBM 8-mer E-score
CACATAAC | 0.0249 ± 0.13
ATGTTTAG | 0.22 ± 0.022
GTAATCTA | 0.259 ± 0.056
AGCATGAG | 0.121 ± 0.064
ATTGTATG | 0.135 ± 0.036
ATCCTGTG | -0.0686 ± 0.032
AACAATAA | 0.134 ± 0.036
CCCTAAAG | 0.134 ± 0.057
ATTAATGC | 0.14 ± 0.0056
CACGCAAC | -0.0734 ± 0.013
ATTCGAGA | 0.239 ± 0.052
CCCCACAC | 0.229 ± 0.021
ATAACGTA | 0.107 ± 0.085
ACATTCGG | -0.0311 ± 0.13
AAAAGGCC | 0.3 ± 0.0042
CCTTATTA | 0.28 ± 0.003
AAATAGAC | 0.257 ± 0.0069
GACATATA | 0.12 ± 0.0021
ACGTTATG | 0.284 ± 0.0056
ATGATAGG | 0.00318 ± 0.11
GACTACTA | 0.12 ± 0.12
CCCACTTC | 0.00615 ± 0.027
GCTAAGTA | 0.034 ± 0.091
GACATCTC | -0.202 ± 0.052
CATGCACA | 0.251 ± 0.033

Sequence | PBM 8-mer E-score
AGCCCACC | -0.0175 ± 0.041
AAAAAGCC | 0.0819 ± 0.062
AATGTGGC | 0.124 ± 0.005
CCTCTTAA | 0.0544 ± 0.11
ACCCTCCA | 0.168 ± 0.0021
TATGAATA | 0.169 ± 0.078
AATCAGCT | 0.279 ± 0.013
CAATAGTC | -0.0201 ± 0.017
AGTCATAA | 0.037 ± 0.035
AACGCGTC | -0.0413 ± 0.045
CCTACTAG | 0.107 ± 0.023
AATGGCAA | 0.00112 ± 0.089
CTAAATTA | -0.0028 ± 0.045
GACATAAC | 0.146 ± 0.026
CCCCGCCA | 0.246 ± 0.071
CATAAAAA | 0.17 ± 0.062
TGTGAAAA | 0.289 ± 0.035
AAACATGT | 0.287 ± 0.008
GATAATAA | 0.161 ± 0.11
GACTAGCA | 0.102 ± 0.099
GGTTCTAA | -0.026 ± 0.026
CAATTGGC | 0.244 ± 0.016
CGTTATGC | 0.177 ± 0.027
ACCACGTA | -0.0775 ± 0.034
AAGACTAA | 0.0726 ± 0.081

Sequence | PBM 8-mer E-score
CCTGCGAC | -0.0368 ± 0.021
GGTGTTGA | 0.0564 ± 0.02
CAAATCAA | 0.237 ± 0.0084
GAATGTGA | 0.00134 ± 0.14
CGTGATCC | -0.0859 ± 0.026
ATATTATG | 0.274 ± 0.083
CCGATCGC | 0.00661 ± 0.018
CAATATGA | 0.189 ± 0.055
ATTCCAGA | 0.0163 ± 0.071
AATGTGAA | 0.154 ± 0.12
TTAACTAA | 0.248 ± 0.0099
CCTCAAGA | 0.175 ± 0.069
AACTATAG | 0.212 ± 0.074
AGCGATGC | -0.00497 ± 0.044
ACCCTATA | -0.0592 ± 0.015
GCCAGTAA | -0.116 ± 0.011
AAAGTATA | 0.236 ± 0.03
CGGTTACG | -0.19 ± 0.072
GGCAACAC | 0.0268 ± 0.038
CTTATCGA | 0.0942 ± 0.054
ATGGCTGG | -0.00368 ± 0.018
ATTCGTTG | -0.0514 ± 0.066
CACACCCG | -0.15 ± 0.012
ATGGTATC | 0.165 ± 0.011
